This passage reports outcome and AC50 results from PubChem BioAssay (EPA / NIEHS).

Inconclusive results are not listed. Calls of active or inactive are those of the source. Rule for the calls, unless noted: active = hit-call score of the fitted dose curve at least 0.9, where 1 is the maximum; inactive = score below 0.9.

A short description of assay [1]: ATG_PBREM_CIS: Attagene CIS-FACTORIAL HepG2 Assay for human Phenobarbital-responsive Enhancer Module (PBREM) (AID 2282955). The settings on record: HepG2 PBREM cis-reporter, Attagene multiplexed transcription; actives raise or lower the signal. In short, it runs like this:
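Cells were transfected with cis-element reporter units and treated for 24 h, after which RNA was extracted and reporter transcripts measured by RT-PCR and capillary electrophoresis.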

The target of assay [2] is Paired box protein Pax-6 (Homo sapiens) (UniProt P26367). In words: ATG_Pax6_CIS: Attagene CIS-FACTORIAL HepG2 Assay for human Paired Box 6 (PAX6) (AID 2282956). The settings on record: HepG2 CIS-FACTORIAL PAX6 reporter transcription, RNA readout; actives raise or lower the signal. A digest of the protocol: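 DMSO-referenced bidirectional fits of reporter mRNA fluorescence; HepG2 with transient cis-promoter MRTUs, 24 h post-dose, RT-PCR plus capillary electrophoresis detection.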

Assay [3] can be described thus: ATG_PXRE_CIS: Attagene CIS-FACTORIAL HepG2 Assay for human Pregnane X Receptor Element (PXRE) (AID 2282957). The settings on record: HepG2 Attagene CIS-FACTORIAL PXRE reporter, mRNA; actives raise or lower the signal. In short, it runs like this: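 After a 24 h chemical incubation, total RNA from transfected HepG2 cells was reverse-transcribed and reporter cDNA amplified, FAM-labeled, HpaI-digested and sized by capillary electrophoresis. DMSO served as baseline for bidirectional curve fitting.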

Assay [4] in a line: ATG_PPRE_CIS: Attagene CIS-FACTORIAL HepG2 Assay for human Peroxisome Proliferator-activated Response Element (PPRE) (AID 2282958). The note with it: HepG2 PPRE cis-element reporter, Attagene transcription factor profiling; actives raise or lower the signal. A digest of the protocol:
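In this cell-based multiplex, a PPRE cis element drives a reporter sequence in transiently transfected HepG2 cells. Following 24 h treatment, labeled cDNA amplicons are sized and quantified by capillary electrophoresis, with DMSO defining baseline.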

Assay [5] can be described thus: ATG_RORE_CIS: Attagene CIS-FACTORIAL HepG2 Assay for human RAR-related Orphan Receptor Element (RORE) (AID 2282959). The note with it: HepG2 Attagene cis-factorial RORE reporter, mRNA; actives raise or lower the signal. In short, it runs like this: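 Endogenous factor activity at a cis response element is read as reporter transcript levels in HepG2 cells, 24 h post-dose. Transcripts are quantified by RT-PCR with capillary electrophoresis, and data fitted in both directions against DMSO.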

Assay [6] in a line: ATG_Sox_CIS: Attagene CIS-FACTORIAL HepG2 Assay for human SRY-box transcription factor (SOX) (AID 2282960). The settings on record: HepG2 Attagene cis-factorial SOX reporter, mRNA; actives raise or lower the signal. In short, it runs like this: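 Measures mRNA induction of a SOX1-associated reporter in HepG2 after 24 h dosing. Fluorescently labelled RT-PCR fragments are separated by capillary electrophoresis, and gain or loss relative to DMSO control is fitted.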

For assay [7], the target named is Transcription factor Sp1 (Homo sapiens) (UniProt P08047). The experiment in a line: ATG_Sp1_CIS: Attagene CIS-FACTORIAL HepG2 Assay for human Specificity Protein 1 (Sp1) (AID 2282961). The note with it: HepG2 Sp1 cis-reporter transcription, actives raise or lower the signal. In short, it runs like this:
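Cells: HepG2, transiently transfected with cis-regulated multiplexed reporters. Exposure: 24 h. Detection: reporter transcripts amplified, fluorescently labeled, restriction-digested and sized by capillary electrophoresis. Analysis: bidirectional fit relative to DMSO.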

A short description of assay [8]: ATG_SREBP_CIS: Attagene CIS-FACTORIAL HepG2 Assay for human Sterol Regulatory Element Binding (SREBP) (AID 2282962). The settings on record: HepG2 Attagene cis-factorial SREBP reporter, mRNA; actives raise or lower the signal. A digest of the protocol: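 In this cis-format assay, HepG2 liver cells express reporters controlled by promoter elements responsive to native transcription factors. Exposure lasts 24 h; reporter mRNA fluorescence from capillary electrophoresis gives the signal, fitted bidirectionally against DMSO.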

Assay [9] can be described thus: ATG_TA_CIS: Attagene CIS-FACTORIAL HepG2 Assay for human TA Basal Promoter (AID 2282964). The settings on record: HepG2 Attagene CIS-factorial TA basal promoter reporter; actives raise or lower the signal. A digest of the protocol: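 Read-out: fluorescent reporter-transcript fragments resolved by capillary electrophoresis after RT-PCR and HpaI digestion. Source: HepG2 cells carrying transiently transfected multi-reporter cis constructs, treated 24 h. Endpoint fitted bidirectionally relative to DMSO.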

A short description of assay [10]: ATG_TCF_b_cat_CIS: Attagene CIS-FACTORIAL HepG2 Assay for human T-Cell-Factor with beta-catenin (TCF/b-cat) (AID 2282965). The settings on record: HepG2 TCF/beta-catenin cis-reporter transcription, actives raise or lower the signal. In short, it runs like this: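 HepG2, transient MRTU transfection, cis-element-driven reporters (endogenous TFs). 24 h compound exposure. Readout: reporter mRNA by RT-PCR + 6-FAM primer extension, HpaI digest, capillary electrophoresis. Gain/loss fit vs DMSO baseline.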

A short description of assay [11]: ATG_TAL_CIS: Attagene CIS-FACTORIAL HepG2 Assay for human TAL Basal Promoter (AID 2282966).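 Note: background control endpoint measuring basal TAL promoter reporter mRNA not a specific factor.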 The note with it: HepG2 Attagene cis-factorial TAL promoter reporter; actives raise or lower the signal. In short, it runs like this: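 Basal-promoter background-control endpoint from a multiplexed HepG2 reporter panel. Cells were exposed 24 h, then reporter mRNA was read by RT-PCR/CE fluorescence and fitted in both directions relative to DMSO.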

A short description of assay [12]: ATG_TGFb_CIS: Attagene CIS-FACTORIAL HepG2 Assay for human Transforming Growth Factor (TGF) (AID 2282967). The note with it: HepG2 Attagene CIS TGFb reporter, mRNA transcription; actives raise or lower the signal. In short, it runs like this:
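Transient MRTU transfection of HepG2 (FuGene 6). Dose 24 h. TriZol RNA, oligo(dT) RT, PCR, 6-FAM primer extension, HpaI cut, CE. Bidirectional fit, DMSO = baseline.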

A short description of assay [13]: ATG_VDRE_CIS: Attagene CIS-FACTORIAL HepG2 Assay for human Vitamin D Receptor Element (VDRE) (AID 2282968). The settings on record: HepG2 VDRE cis-reporter transcription, actives raise or lower the signal. In short, it runs like this: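 Transient MRTU transfection of HepG2, 24 h compound exposure. Readout: reporter transcripts via RT-PCR and capillary electrophoresis, fluorescence. Bidirectional fit vs DMSO.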

The target in assay [14] is Estrogen receptor (Homo sapiens) (UniProt P03372). The experiment in a line: ATG_ERa_TRANS: Attagene TRANS-FACTORIAL HepG2 Assay for human Estrogen Receptor alpha (ERa) (AID 2282970; active = hit-call score of the fitted dose curve at least 0.9, where 1 is the maximum). The note with it: HepG2 Attagene TRANS ERa GAL4 reporter, mRNA. In short, it runs like this: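 Gal4-fusion ERa transactivation, measured as reporter transcript level in transiently transfected HepG2 cells. Exposure 24 h; RT-PCR plus capillary electrophoresis with fluorescence detection.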

Assay [15] has as its target X-box-binding protein 1 (Homo sapiens) (UniProt P17861). In words: ATG_Xbp1_CIS: Attagene CIS-FACTORIAL HepG2 Assay for human X-box Binding Protein 1 (XBP1) (AID 2282972). The note with it: HepG2 XBP1 cis-element reporter, Attagene multiplex; actives raise or lower the signal. A digest of the protocol:
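Changes in reporter transcript abundance, read by RT-PCR and capillary electrophoresis, reflect endogenous transcription factor activity. Transfected HepG2 cells received compound for 24 hours; DMSO defined baseline for bidirectional analysis.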

Assay [16] can be described thus: ATG_M_19_TRANS: Attagene TRANS-FACTORIAL HepG2 Assay for M19 Transcription Factor (Internal Marker) (AID 2282974; active = hit-call score of the fitted dose curve at least 0.9, where 1 is the maximum). The note with it: HepG2 Attagene TRANS-FACTORIAL M19 internal marker reporter. A digest of the protocol: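 Reporter mRNA induction was measured in transfected HepG2 cells 24 h after dosing. Endpoint fitted upward relative to DMSO and serves as a background control within the multiplexed TRANS panel.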

Assay [17] is described as follows: ATG_GAL4_TRANS: Attagene TRANS-FACTORIAL HepG2 Assay for GAL4 (Internal Marker) (AID 2282976; active = hit-call score of the fitted dose curve at least 0.9, where 1 is the maximum). The settings on record: HepG2 Attagene TRANS GAL4 internal marker reporter. In short, it runs like this: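 Background-control readout: GAL4-UAS reporter transcript in transiently transfected HepG2 cells after 24 h compound exposure. Measured by RT-PCR, 6-FAM primer extension, HpaI digest and capillary electrophoresis; gain-of-signal fit versus DMSO.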

Assay [18] deals with Signal transducer and activator of transcription 3 (Homo sapiens) (UniProt P40763). In words: ATG_STAT3_CIS: Attagene CIS-FACTORIAL HepG2 Assay for human Signal Transducer and Activator of Transcription 3 (STAT3) (AID 2282963). The settings on record: HepG2, Attagene cis-factorial STAT3 reporter transcription; actives raise or lower the signal. In short, it runs like this: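 Readout: fluorescent reporter mRNA fragments resolved by capillary electrophoresis. Setup: HepG2 transfected with MRTUs reporting endogenous transcription-factor activity, dosed 24 h. Gain or loss of signal fitted bidirectionally against DMSO control.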
Signal transducer and activator of transcription 3 (Homo sapiens), sequence (P40763 whole entry, looked up, the tested form may be a part): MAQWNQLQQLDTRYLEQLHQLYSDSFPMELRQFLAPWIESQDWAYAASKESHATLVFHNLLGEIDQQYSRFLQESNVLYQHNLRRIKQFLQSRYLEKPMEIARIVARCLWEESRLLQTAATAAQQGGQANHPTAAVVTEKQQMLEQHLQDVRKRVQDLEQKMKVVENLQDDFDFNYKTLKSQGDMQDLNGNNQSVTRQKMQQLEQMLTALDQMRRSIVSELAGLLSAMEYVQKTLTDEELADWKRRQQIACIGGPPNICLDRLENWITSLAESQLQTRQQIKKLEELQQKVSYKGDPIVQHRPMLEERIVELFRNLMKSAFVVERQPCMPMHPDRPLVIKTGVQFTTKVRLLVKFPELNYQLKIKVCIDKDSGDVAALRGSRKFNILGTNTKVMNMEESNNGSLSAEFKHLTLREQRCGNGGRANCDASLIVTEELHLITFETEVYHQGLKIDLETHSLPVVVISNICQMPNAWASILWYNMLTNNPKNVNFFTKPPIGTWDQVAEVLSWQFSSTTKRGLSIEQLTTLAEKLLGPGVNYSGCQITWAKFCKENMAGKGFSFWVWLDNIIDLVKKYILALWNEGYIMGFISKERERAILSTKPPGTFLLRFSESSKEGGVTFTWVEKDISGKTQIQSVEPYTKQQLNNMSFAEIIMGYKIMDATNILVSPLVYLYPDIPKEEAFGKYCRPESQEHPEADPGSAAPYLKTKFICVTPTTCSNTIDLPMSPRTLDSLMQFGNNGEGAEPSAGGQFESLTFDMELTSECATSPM

Estrogen receptor (Homo sapiens), sequence (P03372 whole entry, looked up, the tested form may be a part): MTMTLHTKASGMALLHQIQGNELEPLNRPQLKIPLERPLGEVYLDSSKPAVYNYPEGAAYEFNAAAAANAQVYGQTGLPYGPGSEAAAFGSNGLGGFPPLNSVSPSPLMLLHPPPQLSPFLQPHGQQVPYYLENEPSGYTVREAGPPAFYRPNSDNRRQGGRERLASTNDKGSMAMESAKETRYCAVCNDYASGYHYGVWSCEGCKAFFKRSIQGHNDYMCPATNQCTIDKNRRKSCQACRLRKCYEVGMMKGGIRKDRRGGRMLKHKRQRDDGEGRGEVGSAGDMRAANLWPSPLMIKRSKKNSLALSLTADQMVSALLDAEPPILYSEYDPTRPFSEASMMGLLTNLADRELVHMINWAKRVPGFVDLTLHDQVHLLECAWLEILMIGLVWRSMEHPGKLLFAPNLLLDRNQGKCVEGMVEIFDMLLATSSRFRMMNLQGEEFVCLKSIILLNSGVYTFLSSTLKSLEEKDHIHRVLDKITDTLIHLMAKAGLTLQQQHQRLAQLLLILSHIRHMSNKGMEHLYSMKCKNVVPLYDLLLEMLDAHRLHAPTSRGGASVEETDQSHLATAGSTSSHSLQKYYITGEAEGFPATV
X-box-binding protein 1 (Homo sapiens), sequence (P17861 whole entry, looked up): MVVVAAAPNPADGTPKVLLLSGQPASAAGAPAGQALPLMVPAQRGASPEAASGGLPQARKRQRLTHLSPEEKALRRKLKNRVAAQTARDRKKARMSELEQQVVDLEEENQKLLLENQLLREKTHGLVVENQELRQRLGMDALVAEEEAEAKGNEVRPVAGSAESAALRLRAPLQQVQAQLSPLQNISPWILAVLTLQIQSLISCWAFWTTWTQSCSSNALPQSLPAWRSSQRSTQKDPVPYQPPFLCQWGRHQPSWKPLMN
Transcription factor Sp1 (Homo sapiens), sequence (P08047 whole entry, looked up): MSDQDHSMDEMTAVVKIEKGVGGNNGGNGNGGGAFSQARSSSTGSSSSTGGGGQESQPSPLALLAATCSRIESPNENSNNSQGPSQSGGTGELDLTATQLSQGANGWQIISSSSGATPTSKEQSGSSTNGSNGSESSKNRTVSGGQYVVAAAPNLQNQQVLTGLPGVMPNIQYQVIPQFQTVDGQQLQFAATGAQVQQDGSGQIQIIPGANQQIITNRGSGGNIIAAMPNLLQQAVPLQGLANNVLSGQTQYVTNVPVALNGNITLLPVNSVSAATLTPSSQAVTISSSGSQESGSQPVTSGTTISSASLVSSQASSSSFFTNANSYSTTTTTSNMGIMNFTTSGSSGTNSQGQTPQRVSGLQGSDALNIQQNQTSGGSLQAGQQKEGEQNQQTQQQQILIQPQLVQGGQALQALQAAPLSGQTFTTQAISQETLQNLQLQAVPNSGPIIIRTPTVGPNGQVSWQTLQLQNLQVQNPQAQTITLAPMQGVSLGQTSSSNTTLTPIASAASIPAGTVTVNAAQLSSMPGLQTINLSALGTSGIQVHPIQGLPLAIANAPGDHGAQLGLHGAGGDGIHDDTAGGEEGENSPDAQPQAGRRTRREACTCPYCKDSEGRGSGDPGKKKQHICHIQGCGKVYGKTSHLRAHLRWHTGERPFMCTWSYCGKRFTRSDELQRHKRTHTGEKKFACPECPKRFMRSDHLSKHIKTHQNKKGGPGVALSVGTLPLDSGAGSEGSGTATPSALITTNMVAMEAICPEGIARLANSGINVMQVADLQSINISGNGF
Paired box protein Pax-6 (Homo sapiens), sequence (P26367 whole entry, looked up): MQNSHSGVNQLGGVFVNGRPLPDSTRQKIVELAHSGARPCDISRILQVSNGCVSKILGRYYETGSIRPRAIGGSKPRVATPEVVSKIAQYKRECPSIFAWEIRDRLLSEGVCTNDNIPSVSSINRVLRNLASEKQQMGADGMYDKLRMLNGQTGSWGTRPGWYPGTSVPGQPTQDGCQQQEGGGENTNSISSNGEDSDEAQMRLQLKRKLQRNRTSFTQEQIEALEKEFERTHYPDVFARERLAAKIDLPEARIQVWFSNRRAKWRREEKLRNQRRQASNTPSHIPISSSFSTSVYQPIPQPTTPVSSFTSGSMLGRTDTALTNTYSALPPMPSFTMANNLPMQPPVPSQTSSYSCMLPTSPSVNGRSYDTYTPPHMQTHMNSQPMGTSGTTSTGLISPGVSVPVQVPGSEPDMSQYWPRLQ

For the compound `COc1cc(O)c(C(=O)c2ccccc2)cc1S(=O)(=O)O`, the outcome in [1], in assay [2], in assay [3], in [4], in assay [5] and in [6] was inactive. Moreover, the compound was called inactive in [7], in assay [8], in assay [9], in assay [10], in assay [11] and in assay [12]. Besides, the compound was classed as inactive in assay [13], in [14], in assay [15], in assay [16] and in assay [17].
Turning to `COc1ccc(-c2coc3cc(O)cc(O)c3c2=O)cc1`, the outcome in [1], in assay [2], in assay [7], in assay [8], in assay [18] and in [9] was inactive. Moreover, the compound was called inactive in assay [10], in [11], in assay [12], in assay [16] and in assay [17]. Moreover, the AC50 was 24.9 µM (active) in assay [3]; 100 µM (active) in [4]; 27 µM (active) in assay [13]; 0.432 µM (active) in [14]; 100 µM (active) in [15].
With `C=CC(=O)O[C@H]1C[C@@H]2CC[C@@]1(C)C2(C)C`, the result in assay [1], in assay [2], in assay [6], in assay [8], in assay [18] and in [10] was inactive. In addition, the compound was classed as inactive in assay [11], in assay [12], in assay [13] and in assay [15]. For the same compound, the AC50 in assay [3] is 1.52 µM (active); in [4] it was 29.7 µM (active); in [7], 160 µM (active); in [9], 141 µM (active); in assay [14], 100 µM (active).
Turning to `CC(C)(CO)COC(=O)C(C)(C)CO`, the result in [1], in assay [2], in assay [3], in assay [4], in assay [7] and in assay [8] was inactive. Also, the compound was classed as inactive in assay [18], in assay [9], in assay [10], in assay [11], in assay [12] and in assay [13]. The result in assay [14], in [16] and in [17] was inactive.
As to `CCCC(C)C(=O)OCC` (stereo not drawn), the result in assay [1], in [2], in [3], in assay [4], in assay [7] and in [8] was inactive. Moreover, the compound was called inactive in assay [18], in assay [9], in [10], in [11], in [12] and in [13]. The compound was called inactive in assay [14], in assay [15] and in assay [17].
Consider `CC(C)C(=O)OCCOc1ccccc1`, for which the result in assay [1], in assay [2], in assay [4], in [5], in [6] and in assay [7] was inactive. In addition, the outcome in assay [8], in assay [9], in [10], in assay [11], in assay [12] and in assay [13] was inactive. In addition, the result in assay [15] and in assay [16] was inactive. The half-maximal activity concentration (AC50) in [3] is 4.56 µM (active).
Turning to `C=C(C)C(=O)OCCOC(=O)C(=C)C`, the result in assay [1], in [2], in [3], in assay [4], in assay [5] and in assay [7] was inactive. Also, the result in [8], in [18], in assay [9], in [10], in [11] and in assay [12] was inactive. Further, the outcome in assay [14], in [15] and in assay [17] was inactive.
As for `CC(C)(O)Cc1ccccc1`, the result in assay [1], in assay [2], in assay [3], in assay [4], in assay [5] and in assay [7] was inactive. Also, the outcome in [8], in [18], in assay [9], in assay [10], in [11] and in assay [12] was inactive. The compound was called inactive in assay [13], in [14] and in assay [16].

In general, AC50 refers to the concentration at which the activity in the assay is half-maximal.
